A number with no mark means an inactive call. Entries that show only a call come without a potency. For some assays here: Potency and affinity values are given separately. Activity calls are given as the source filed them. Unless noted, how the calls were made is not given here.
What was measured:
[1] = antimalarial activity against Dd2 strain (AID 2302;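 active means growth inhibition above 50% at the single 2 µM test dose, taken to imply half-maximal potency below 2 µM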); details: P. falciparum Dd2 in RBCs, LDH growth readout, 72 h; at 2 µM; hits give high values
[2] = HepG2 cytotoxicity, primary screen, cytotoxicity control for P. falciparum antimalarial project, cell-based, ATP luminescence (AID 2303;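 active means inhibition above 50%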); details: HepG2 viability, 24-48 h, at 10 µM, hits give high values
[3] = target: L-lactate dehydrogenase (Plasmodium falciparum (isolate CDC / Honduras)) (UniProt Q27743); test: PfLDH activity inhibition – cell lysate, 3D7 strain, counter-screen for P. falciparum growth inhibition project (AID 2304); details: P. falciparum 3D7 crude extract, LDH APAD/NBT absorbance; at 2 µM; hits give high values
Chain of L-lactate dehydrogenase (Plasmodium falciparum (isolate CDC / Honduras)) (Q27743 whole entry, looked up): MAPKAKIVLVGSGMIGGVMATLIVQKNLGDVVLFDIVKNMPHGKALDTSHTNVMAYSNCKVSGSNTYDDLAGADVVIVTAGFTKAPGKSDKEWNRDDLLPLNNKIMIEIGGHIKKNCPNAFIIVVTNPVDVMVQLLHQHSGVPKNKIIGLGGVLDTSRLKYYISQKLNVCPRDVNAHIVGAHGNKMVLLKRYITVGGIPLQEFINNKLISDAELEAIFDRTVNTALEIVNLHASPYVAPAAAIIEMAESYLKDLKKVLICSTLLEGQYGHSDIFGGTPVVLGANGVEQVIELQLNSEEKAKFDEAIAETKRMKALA

[4] = inhibition of 3D7 malaria parasite growth – strain 3D7 (AID 2306); details: P. falciparum 3D7 erythrocytic growth, LDH absorbance, 72 h; at 2 µM; hits give high values
[5] = target: Calcium-dependent protein kinase 1 (Plasmodium falciparum (isolate 3D7)) (UniProt P62344); test: PfCDPK1 kinase inhibitors, biochemical, TCAMS library (AID 1159585; cut-off not given, nearly all actives have IC50 up to about 0.98 µM;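 further: inhibitors leave more ATP so luminescence rises with inhibition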); details: recombinant PfCDPK1, Kinase-Glo ATP depletion luminescence
Chain of Calcium-dependent protein kinase 1 (Plasmodium falciparum (isolate 3D7)) (P62344 whole entry, looked up): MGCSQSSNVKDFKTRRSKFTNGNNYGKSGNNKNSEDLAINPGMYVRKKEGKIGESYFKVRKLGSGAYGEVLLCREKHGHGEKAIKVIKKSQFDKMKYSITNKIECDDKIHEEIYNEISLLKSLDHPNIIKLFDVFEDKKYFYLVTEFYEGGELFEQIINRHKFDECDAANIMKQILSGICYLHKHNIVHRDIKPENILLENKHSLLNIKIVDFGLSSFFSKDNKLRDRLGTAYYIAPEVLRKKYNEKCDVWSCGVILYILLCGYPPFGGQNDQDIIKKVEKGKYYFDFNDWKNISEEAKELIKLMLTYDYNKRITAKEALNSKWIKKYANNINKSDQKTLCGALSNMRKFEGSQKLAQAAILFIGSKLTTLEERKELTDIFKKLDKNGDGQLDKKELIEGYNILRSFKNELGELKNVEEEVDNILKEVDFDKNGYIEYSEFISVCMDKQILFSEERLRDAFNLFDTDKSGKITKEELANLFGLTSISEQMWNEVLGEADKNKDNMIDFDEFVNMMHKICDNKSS

[6] = target: Plasmodium falciparum protein kinase 6 (PK6, PF3D7_1337100) (UniProt Q8IDW1); test: PfPK6 kinase inhibitors, biochemical, TCAMS library (AID 1159586); details: recombinant PfPK6, Kinase-Glo ATP depletion luminescence
Chain of Plasmodium falciparum protein kinase 6 (PK6, PF3D7_1337100) (Q8IDW1 1-305): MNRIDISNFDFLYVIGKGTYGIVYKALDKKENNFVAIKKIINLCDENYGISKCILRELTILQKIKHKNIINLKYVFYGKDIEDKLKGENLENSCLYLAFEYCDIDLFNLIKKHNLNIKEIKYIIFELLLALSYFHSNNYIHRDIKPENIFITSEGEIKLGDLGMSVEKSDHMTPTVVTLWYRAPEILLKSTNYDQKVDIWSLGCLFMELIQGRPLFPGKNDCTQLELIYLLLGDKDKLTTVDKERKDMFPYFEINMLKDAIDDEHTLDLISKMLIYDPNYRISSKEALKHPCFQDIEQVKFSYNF

[7] = target: Protein kinase 7 (PK7), Plasmodium falciparum 3D7 (PF3D7_0213400) (UniProt Q7YTF7); test: inhibition of Plasmodium PK7 catalytic activity – biochemical, TCAMS antimalarial set, Kinase-Glo luminescence (AID 1159587); details: recombinant PfPK7, Kinase-Glo ATP depletion luminescence
Chain of Protein kinase 7 (PK7), Plasmodium falciparum 3D7 (PF3D7_0213400) (Q7YTF7 1-343): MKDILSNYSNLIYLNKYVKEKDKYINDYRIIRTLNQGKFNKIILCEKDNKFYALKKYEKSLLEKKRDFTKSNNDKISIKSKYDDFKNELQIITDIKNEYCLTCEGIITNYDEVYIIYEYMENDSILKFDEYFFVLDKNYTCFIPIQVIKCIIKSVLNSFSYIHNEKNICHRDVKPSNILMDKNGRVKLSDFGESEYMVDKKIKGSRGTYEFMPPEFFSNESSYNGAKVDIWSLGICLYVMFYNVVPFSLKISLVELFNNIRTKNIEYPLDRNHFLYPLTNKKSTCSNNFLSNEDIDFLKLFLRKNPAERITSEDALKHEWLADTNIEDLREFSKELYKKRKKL

[8] = target: Calcium-dependent protein kinase 4 (Plasmodium falciparum (isolate 3D7)) (UniProt Q8IBS5); test: PfCDPK4 kinase inhibitors, biochemical, TCAMS library (AID 1159588; cut-off not given, nearly all actives have IC50 up to about 0.91 µM); details: recombinant PfCDPK4, Kinase-Glo ATP depletion luminescence
Chain of Calcium-dependent protein kinase 4 (Plasmodium falciparum (isolate 3D7)) (Q8IBS5 whole entry, looked up): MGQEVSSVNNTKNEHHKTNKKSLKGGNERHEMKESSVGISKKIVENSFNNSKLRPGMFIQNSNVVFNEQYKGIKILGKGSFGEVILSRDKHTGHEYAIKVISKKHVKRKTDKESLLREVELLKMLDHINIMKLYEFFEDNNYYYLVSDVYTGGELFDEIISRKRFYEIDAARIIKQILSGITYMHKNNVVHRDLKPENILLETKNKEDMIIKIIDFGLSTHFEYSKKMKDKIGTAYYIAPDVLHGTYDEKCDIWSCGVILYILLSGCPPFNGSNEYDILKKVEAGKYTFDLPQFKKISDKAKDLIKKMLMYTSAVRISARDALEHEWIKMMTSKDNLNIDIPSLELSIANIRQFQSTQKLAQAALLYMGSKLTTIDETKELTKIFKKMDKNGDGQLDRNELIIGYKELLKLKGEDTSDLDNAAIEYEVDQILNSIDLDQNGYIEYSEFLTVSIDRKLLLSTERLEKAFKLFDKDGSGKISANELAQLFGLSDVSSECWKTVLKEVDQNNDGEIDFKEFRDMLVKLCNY

SMILES | growth inhibition [1] | inhibition [2] | inhibition [3] [%] | growth inhibition [4] | outcome [5] | outcome [6] | outcome [7] | outcome [8]
O=C(/C=C/c1ccc(C(F)(F)F)cc1)NCCCCCN1CCCN(C(=O)Nc2cccc(Cl)c2)CC1 | 3% | 16% | 3 | 92% (active) | inactive | inactive | inactive | inactive
O=C(c1ccccc1)N1CCC(CN2CCOC(c3ccccc3)(c3ccccc3)C2)CC1 | 95% (active) | 14% | 1 | 94% (active) | inactive | inactive | inactive | inactive
CCOc1ccc(C=CC(=O)Nc2ccc3nc(N4CCOCC4)cc(C)c3c2)cc1OC | 23% | 14% | 5 | 92% (active) | inactive | inactive | inactive | inactive
CCOc1cccc(C(=O)Nc2nonc2-c2ccc(OC)c(OC)c2)c1 | 95% (active) | 11% | 4 | 92% (active) | inactive | inactive | inactive | inactive
COC(=O)Cn1c(C2CCN(CC3CCC(NC(=O)/C=C/c4ccc(Cl)c(Cl)c4)CC3)CC2)nc2ccccc21 (stereo not given) | 17% | 12% | 4 | 95% (active) | inactive | inactive | inactive | inactive
O=C(/C=C/c1ccc(-c2nc3cc(F)c(F)cc3[nH]2)cc1)NCc1ccc(Cl)c(Cl)c1 | 24% | 14% | 4 | 100% (active) | inactive | inactive | inactive | inactive
Cc1ccc(NC(=O)Nc2ccccc2F)cc1-c1ccc(C(=O)Nc2ccncc2)cc1 | 54% (active) | 36% | 3 | 99% (active) | inactive | inactive | inactive | inactive
COc1cc2c(cc1OC)CN(c1cc(N)c3cc(OC)c(OC)cc3n1)CC2 | 99% (active) | 23% | -3 | 100% (active) | inactive | inactive | inactive | inactive
COc1ccccc1-c1csc(C(=O)NCC2CCN(Cc3ccc(C(C)(C)C)cc3)C2)c1 (stereo not given) | 11% | 29% | 0 | 93% (active) | inactive | inactive | inactive | inactive
COc1ccc(-c2nc3c(NCc4ccccc4)nccc3[nH]2)c(OC)c1 | 21% | 16% | 4 | 99% (active) | inactive | inactive | inactive | inactive
O=C(c1ccccc1)N(Cc1ccccc1-c1ccc(CNCCc2ccccc2)cc1)C1CCN(Cc2ccccc2)CC1 | 69% (active) | 95% (active) | -7 | 95% (active) | inactive | inactive | inactive | inactive
COCCN1CCN(Cc2ccc(-c3cccc(-c4nc5ccccc5[nH]4)c3)cc2)CC1 | 10% | 32% | 0 | 93% (active) | inactive | inactive | inactive | inactive
NC1CCN(CCNCc2cccc(-c3ccc(-c4nc5ccc(C(F)(F)F)cc5[nH]4)cc3)c2)C1 (stereo not given) | 75% (active) | 19% | 1 | 98% (active) | inactive | inactive | inactive | inactive
CCOc1cc(C)ccc1C1CCN(CCCCNC(=O)c2cnc(-c3ccc(C(F)(F)F)cc3)[nH]2)CC1 | 97% (active) | 16% | 2 | 95% (active) | inactive | inactive | inactive | inactive
Cc1ccc(-c2cc(C(=O)Nc3ccc(S(=O)(=O)N4CCOCC4)cc3)[nH]n2)c(O)c1C | 45% | 18% | -5 | 91% (active) | inactive | inactive | inactive | inactive
Cc1cccc2[nH]c(-c3ccc(-c4cccc(CN5CCN(CC6CCCN(C)C6)CC5)c4)s3)nc12 (stereo not given) | 99% (active) | 47% | 4 | 100% (active) | inactive | inactive | inactive | inactive
CN1CCCC(CN2CCN(Cc3cccc(-c4cccc(-c5nc6ccccc6[nH]5)c4)c3)CC2)C1 (stereo not given) | 99% (active) | 45% | -8 | 100% (active) | inactive | inactive | inactive | inactive
CNC(=O)c1cc(S(=O)(=O)N2CCN(c3ccccn3)CC2)c(C)s1 | 52% (active) | -2% | -1 | 91% (active) | inactive | inactive | inactive | inactive
COC(=O)C(C)(C)Cc1c(SC(C)(C)C)c2cc(C(C)C)ccc2n1Cc1ccc(Cl)cc1 | 96% (active) | -9% | 0 | 96% (active) | inactive | inactive | inactive | inactive
O=C(Nc1cccc(-c2nn3ccccc3c2-c2ccnc(Nc3ccc(Cc4ccncc4)cc3)n2)c1)c1c(F)cccc1F | 97% (active) | 43% | -1 | 97% (active) | inactive | inactive | inactive | inactive

SMILES | growth inhibition [1] | inhibition [2] | inhibition [3] [%] | growth inhibition [4] | outcome [5] | outcome [6] | outcome [7] | outcome [8]
CCOc1c(CNCCCNc2nc3ccccc3[nH]2)cc(Br)cc1OC | 0% | 29% | 2 | 99% (active) | inactive | inactive | inactive | inactive
FC(F)(F)c1ccc2nc(-c3cccc(-c4ccc(CNCc5cnn(-c6ccccc6)n5)cc4)c3)[nH]c2c1 | 67% (active) | 14% | -4 | 101% (active) | inactive | inactive | inactive | inactive
O=c1cc(NCC2(CNCc3cn(Cc4ccccc4)c4ccccc34)CCCCC2)[nH]c2ccccc12 | 56% (active) | 27% | 1 | 100% (active) | inactive | inactive | inactive | inactive
CNc1ccc(CNCc2cccc(-c3ccc(-c4nc5c(C)cccc5[nH]4)s3)c2)cc1 | 88% (active) | 23% | -2 | 101% (active) | inactive | inactive | inactive | inactive
CCOC(=O)c1c(SCc2cccc(F)c2F)[nH]c2ccccc2c1=O | 95% (active) | 1% | -2 | 98% (active) | inactive | inactive | inactive | inactive
CC(C)Cn1cc(C2CCN(CCN3CCC(CNC(=O)c4ccc(NC(=O)c5cc(Cl)cc(Cl)c5)cc4)CC3)CC2)c2ccccc21 | 96% (active) | 53% (active) | -2 | 91% (active) | inactive | inactive | inactive | inactive
c1ccc(Oc2ccc(Nc3ccnc4cc(-c5cccc(CNCCN6CCOCC6)c5)ccc34)cc2)cc1 | 98% (active) | 12% | 7 | 102% (active) | inactive | inactive | inactive | inactive
O=C(NCc1ccc(F)cc1)c1ccc(N2CCN(c3ccncc3)CC2)cn1 | 81% (active) | 7% | -2 | 98% (active) | inactive | inactive | inactive | inactive
COc1ccc2nccc([C@@H](O)CN3CCC(NCc4cc5ccccc5o4)CC3)c2c1 | 72% (active) | 17% | 4 | 96% (active) | inactive | inactive | inactive | inactive
O=C(NCCN1CCCC1)c1cccc(-c2ccc(-c3nc4ccc(C(F)(F)F)cc4[nH]3)cc2)c1 | 99% (active) | 34% | -3 | 101% (active) | inactive | inactive | inactive | inactive
CCCCCCN1CCC(NCc2ccc(OCCN3CCCC3)cc2)CC1 | 93% (active) | 23% | 0 | 101% (active) | inactive | inactive | inactive | inactive
O=C(NCc1ccc(Cl)c(Cl)c1)c1ccc(C2CCCN(Cc3ccc4nc[nH]c4c3)C2)cc1 (stereo not given) | 83% (active) | 9% | 3 | 100% (active) | inactive | inactive | inactive | inactive
Cc1sc2nc(CN3CCCC3)nc(-n3c(NCCO)nc4ccccc43)c2c1C | 11% | 19% | -2 | 96% (active) | inactive | inactive | inactive | inactive
Clc1cc(Nc2ccnc3ccc(Br)cc23)ccc1Oc1ccc2ccccc2c1Cl | 93% (active) | 5% | -5 | 100% (active) | inactive | inactive | inactive | inactive
CN1CCC(NCc2ccc(-c3ccc(S(=O)(=O)NCc4ccccc4)c(F)c3)cc2)CC1 | 89% (active) | 53% (active) | -3 | 99% (active) | inactive | inactive | inactive | inactive
Cc1cccc(-c2cc3cc(Nc4ccnc5cc(-c6nccs6)ccc45)ccc3[nH]2)c1 | 100% (active) | 0% | 1 | 101% (active) | inactive | inactive | inactive | inactive
Nc1nccc2ccc(OC3CCCCC3)cc12 | 41% | 24% | -4 | 98% (active) | inactive | inactive | inactive | inactive
Cc1ccc(NC(=O)c2ccc(Cl)cc2)cc1-c1ccc(C(=O)Nc2ccncc2)cc1 | 5% | 36% | 3 | 98% (active) | inactive | inactive | inactive | inactive
CCn1cc(C=C2Oc3c(ccc(O)c3CN3CCCCC3C)C2=O)c2ccccc21 (stereo not given) | 80% (active) | -6% | 6 | 94% (active) | inactive | inactive | inactive | inactive
CC(Oc1ccc(Cl)cc1)C(=O)N(C)C1CCN(CCCCCNC(=O)/C=C/c2ccc(Cl)c(Cl)c2)CC1 (stereo not given) | 10% | 61% (active) | -2 | 85% (active) | inactive | inactive | inactive | inactive

Reference: PubChem BioAssay
